The list is not random: actives were taken first. Their share in the collection is about 3.7%.
BoNT-A LC inh2 – blocks Botulinum neurotoxin A light chain protease; multiplex microsphere protease substrate cleavage, flow cytometry; inhibition, % at 10 µM; 360,000 compounds, 0.17% hits; further: plate controls were buffer without enzyme for full effect and enzyme alone for no effect
BoNT-F LC inh – blocks Botulinum neurotoxin F light chain protease. Multiplex microsphere protease cleavage assay, flow cytometry. inhibition, % at 10 µM. 360,000 compounds, 0.22% hits. AID 588497; in the data active means inhibition above about 35%, passing the limit was not always enough; inconclusive means no clear call, values can overlap the other calls; further: plate controls were buffer without enzyme for full effect and enzyme alone for no effect
BH1578 lux ind – induces V. cholerae light production without autoinducers | 350,000 compounds, 0.16% hits | V. cholerae BH1578 lux reporter, luminescence, 6 h | activation, % at 18.7 µM; in the data active means activation mostly above about 9.7%, no sharp cut-off; inconclusive means no clear call, values can overlap the other calls; inactive means mostly below about 3.7%
BJeLR viability – BJeLR cell viability loss; BJeLR (HRASV12) viability, CellTiter-Glo ATP luminescence, 48 h; inhibition, % (test concentration not listed); 300,000 compounds, 0.17% hits; AID 1554; in the data active means inhibition above about 50%; inconclusive means no clear call, values can overlap the other calls
Autofluor counter – counter-screen for toxin protease inhibitors: compound fluorescence; fluorescence intensity (concentration not given with the values); 360,000 compounds, 3.1% hits; compound autofluorescence counterscreen, microsphere flow cytometry; hits give high values; in the data active means fluorescence intensity above about 16000; inconclusive means no clear call, values can overlap the other calls
Anthrax LF prot – anthrax lethal factor protease inhibition | P15917 | multiplex microsphere protease cleavage assay, LF | inhibition, % at 10 µM | 360,000 compounds, 0.12% hits; further: plate controls were buffer without enzyme for full effect and enzyme alone for no effect
Target sequence (P15917 whole entry, looked up): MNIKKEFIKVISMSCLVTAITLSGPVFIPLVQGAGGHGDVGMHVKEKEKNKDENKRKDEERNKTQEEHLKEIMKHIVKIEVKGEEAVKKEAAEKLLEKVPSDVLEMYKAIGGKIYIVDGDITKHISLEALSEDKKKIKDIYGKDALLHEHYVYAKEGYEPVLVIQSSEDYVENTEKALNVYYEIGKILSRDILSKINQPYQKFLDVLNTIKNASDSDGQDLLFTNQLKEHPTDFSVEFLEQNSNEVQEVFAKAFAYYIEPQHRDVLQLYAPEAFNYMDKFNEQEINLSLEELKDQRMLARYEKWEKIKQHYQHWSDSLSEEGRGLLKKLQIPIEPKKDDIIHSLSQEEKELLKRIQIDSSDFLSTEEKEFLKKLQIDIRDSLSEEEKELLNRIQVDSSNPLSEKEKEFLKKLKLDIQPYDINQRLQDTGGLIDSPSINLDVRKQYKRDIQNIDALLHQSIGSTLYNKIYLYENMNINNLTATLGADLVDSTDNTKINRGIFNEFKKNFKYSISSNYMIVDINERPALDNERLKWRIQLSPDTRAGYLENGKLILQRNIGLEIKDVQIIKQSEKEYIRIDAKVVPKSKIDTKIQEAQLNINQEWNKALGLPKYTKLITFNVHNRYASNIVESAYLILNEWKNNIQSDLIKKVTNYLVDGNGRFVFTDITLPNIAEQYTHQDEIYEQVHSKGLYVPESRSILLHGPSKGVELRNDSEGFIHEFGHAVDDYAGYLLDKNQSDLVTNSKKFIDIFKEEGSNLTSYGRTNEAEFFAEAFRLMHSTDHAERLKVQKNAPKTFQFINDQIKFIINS
BoNT-A LC CP1 – inhibitors of Botulinum neurotoxin A light chain protease | inhibition, % at 10 µM | 720 compounds, 3% hits | multiplex microsphere protease assay, flow cytometry | AID 602139 | shares compounds with BoNT-F LC inh; in the data active means inhibition above about 32%
BoNT-F LC CP1 – BoNT/F light chain protease inhibition | shares compounds with BoNT-F LC inh | multiplex microsphere protease cleavage assay, flow cytometry | inhibition, % at 10 µM | 720 tested, under 10 active | AID 602140; call rule not given here
LF protease CP1 – blocks anthrax lethal factor protease | AID 602142 | shares compounds with BoNT-F LC inh | multiplex microsphere protease cleavage assay, LF | inhibition, % at 10 µM | 720 tested, under 10 active; call rule not given here
* hit, by the source's call; i = inactive; ? = inconclusive; . = no result given. Unless noted, no stated cut-off is given here; in the data, active means inhibition above about 30%; inconclusive means no clear call, values can overlap the other calls; inactive means below that.

SMILES	BoNT-A LC inh2	BoNT-F LC inh	BH1578 lux ind	BJeLR viability	Autofluor counter	Anthrax LF prot	BoNT-A LC CP1	BoNT-F LC CP1	LF protease CP1
O=C(c1ccccc1)N1CCCC(C(=O)N2CCN(c3ccccc3)CC2)C1 (configuration not stated)	-7	?	i	-5	3990	34*	0	-3	-3
Cc1ccc(Nc2nc(C)cc(C)n2)c(Br)c1	32*	35*	2	1	9927	-23	0	-4	-2
Cc1cc(-c2nnc(SCC(=O)Nc3ccccc3)n2C)no1	?	?	i	-15	4305	32*	1	0	8
COc1cccc(C2c3cc4c(cc3OC(C)(N3CCCC3)C2C)OCO4)c1O (configuration not stated)	0	4	i	.	3811	6	.	.	.
Nc1c(C(=O)Nc2nccs2)sc2nc(-c3cccs3)cc(C(F)(F)F)c12	9	82*	i	-3	5256	6	10	10	4
CCCCCn1c(=O)c(C(=O)Nc2ncccc2C)c(O)c2ccccc21	-5	38*	0	-9	4119	-1	0	-7	-4
CCCC(=O)N1CCCC1(C)C(=O)Nc1ccc(-n2cncn2)cc1 (configuration not stated)	0	6	i	.	3644	-3	.	.	.
CN(C)/C=C/C(=O)c1ccc(Br)s1	0	1	0	0	4266	-2	.	.	.
Cc1ccc(CSc2nc3ccccc3cc2C=O)cc1	1	32	-1	44	4735	2	.	.	.
O=C(C1CC1)N1CCC(c2nc(-c3ccc(S(=O)(=O)N4CCCC4)cc3)no2)CC1	1	0	-5	-4	5669	0	.	.	.
CC(C)n1c(NCc2ccccc2O)nc2ccccc21	-1	49*	i	-2	3793	1	0	-3	-1
Cc1ccc(OCCNC(=O)c2ccccc2O)cc1	-1	36*	-1	-11	4460	12	-1	-11	-3
COC(=O)c1sc2ncccc2c1OCc1ccc(Cl)cc1	-2	-6	0	5	?	?	.	.	.
COc1ccc(C(=O)NCc2ccc3c(c2)cc(C)n3C)cc1OC	92*	-47	-1	-2	1632	-1	-1	-7	2
CC(=O)N1C[C@@H](CO)[C@@H](N(C)C(=O)C2CCCCC2)C[C@H]1c1ccccc1	-1	-7	.	.	4848	-4	.	.	.
COc1ccc(CCNC(=O)C2CCN(S(=O)(=O)N3CCOCC3)CC2)cc1OC	4	36*	i	-3	11415	0	-2	3	-1
N=c1sc2ccccc2n1-c1ccccc1	32*	20	i	7	10239	27	2	0	2
CCOC(=O)C1CCN(C(c2cc3ccc(C)c(C)c3[nH]c2=O)c2nnnn2C2CCCCC2)CC1 (configuration not stated)	33*	38*	1	-6	60118*	12	-2	-5	-4
COc1ccc(C(C)(NC(C)=O)c2nc(-c3cnc4ccccc4c3)cs2)cc1 (configuration not stated)	0	-5	0	.	3429	-4	.	.	.
CCOC(=O)C1(C)CCCN(C(=O)c2ccc3c(c2)CCO3)C1 (configuration not stated)	0	6	0	.	3505	-5	.	.	.
CC1CN(C(=O)COC(=O)/C=C/c2ccccc2)CC(C)O1 (configuration not stated)	0	0	0	.	3752	-3	.	.	.
C=CCn1c(SCC(=O)Nc2nc(C)cs2)nnc1C(CO)NC(=O)c1ccccc1 (configuration not stated)	2	30	i	-5	4560	1	-1	2	-3
CN1CCN(CC(=O)Nc2nnc(-c3cccs3)s2)CC1	3	36*	0	-5	2108	0	-1	-5	0
O=C(Nc1nc2c(s1)CN(Cc1ccccc1)CC2)c1cccc(S(=O)(=O)N2CCc3ccccc32)c1	20	5	0	-3	13649	30*	8	13	6
Cc1cc2cc(CNC(=O)CC(C)C)ccc2n1C	31*	13	-16	-2	17533*	34*	0	-7	-2
SMILES	BoNT-A LC inh2	BoNT-F LC inh	BH1578 lux ind	BJeLR viability	Autofluor counter	Anthrax LF prot	BoNT-A LC CP1	BoNT-F LC CP1	LF protease CP1
Cc1nnc(NC(=O)c2sc3nc(-c4cccs4)cc(C(F)(F)F)c3c2N)s1	10	26	-1	7	14974	11	.	.	.
COc1ccc(CNCC(O)(c2ccc(F)cc2)c2ccc(F)cc2)cc1OC	2	-14	-3	7	3290	-2	.	.	.
CN(CC(=O)Nc1ccc(F)cc1)C(=O)COC(=O)Cc1cccs1	4	40*	4	6	?	-1	1	-1	-2
O=C(O)C1CCCCC1C(=O)NCCCN1CCCC1=O (configuration not stated)	-3	48*	0	-5	4270	0	0	-5	-3
CCOC(=O)CSc1nnc(-c2cccs2)n1-c1ccccc1	0	4	i	-2	4126	7	.	.	.
COc1ccccc1CC(=O)NNC(=O)c1ccc(C(C)(C)C)cc1	2	2	-1	5	5620	0	.	.	.
COc1ccc(NC(=O)c2ccc(S(=O)(=O)N(C)C)cc2)cc1	0	2	i	9	3406	-4	.	.	.
CSc1ccc(CN(C)CC(=O)NCCc2ccccc2)cc1	2	40*	i	-9	3529	3	-1	-2	-4
C=CCn1c(-c2cccnc2Cl)nc2cc(Cl)c(Cl)cc21	2	2	i	6	10599	0	.	.	.
O=C(O)CCc1ccc(-c2ccccc2)n1CC(=O)O	-1	-5	0	-13	10276	-6	.	.	.
CC(C)CC(=O)NC(=S)NNC(=O)c1ccc([N+](=O)[O-])cc1	0	-5	0	11	2284	0	.	.	.
CC(=O)N1CCc2cc(NC(=O)C3(C)CCN3Cc3ccccc3OC(F)F)ccc21 (configuration not stated)	0	4	0	.	3360	-2	.	.	.
COc1ccccc1NC(=O)c1ccc2c(c1)N(CC(=O)NC(C)(C)C)C(=O)C(C)(C)O2	1	12	-9	-4	3464	4	.	.	.
O=C(CCn1ccnc1)Nc1ccc2ccccc2c1	7	38*	i	2	4229	1	0	-3	-1
